# Test results: the supplement of paper PMC9135407
# Values joined by “and” are separate entries in the source; they are usually repeats but may differ in a detail not shown here. Equal entries are not always repeated. Structures can show the parent of a compound that is named as a salt. In all, about 5,800 compounds went through this assay and about 620 (11%) showed activity. Shown is part of a subset that was picked to be rich in actives. Values without a mark were called inactive.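 The calls were made as follows: active = score above a cut-off or among the top three wells of a plate; in these data no inactive exceeds 0.85.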
# System: primary human hepatic stellate cells (donor 1)
# Experiment: scaled lipid accumulation score (0 = DMSO-like, 1 = nortriptyline-like); higher = stronger HSC inactivation (lipid re-accumulation), active = hit call of the paper
# Details: 48 h
# [1] = library stock concentration: 1 mM
# [2] = library stock concentration: 10 mM
# [3] = library stock concentration: 80 uM
# [4] = library stock concentration: 400 uM
# [5] = library stock concentration: 2 mM
# [6] = library stock concentration: 3.33 mM
# [7] = library stock concentration: 100 uM
smiles,measurement,setting,value
"CCCCCCCCCCCCC/C=C/[C@@H](O)[C@H](CO)N(C)C [N,N-Dimethylsphingosine] [listing 1 of 2 here]",scaled lipid accumulation score,[1],0.185
"CCCCCCCCCCCCC/C=C/[C@@H](O)[C@H](CO)N(C)C [N,N-Dimethylsphingosine] [listing 2 of 2 here]",scaled lipid accumulation score,[1],0.965 (active)
CCCCCCCCCCCCC/C=C/[C@@H](O)[C@@H](N)CO [Sphingosine],scaled lipid accumulation score,[1],≤ -0.021
Nc1nc(NCC2CCC(CNS(=O)(=O)c3cccc4ccccc34)CC2)nc2ccccc12 (stereo unspecified),scaled lipid accumulation score,[2],0.415
O=C(/C=C/c1ccc(/C=C/C(=O)Nc2ccc(C3=NCCN3)cc2)cc1)Nc1ccc(C2=NCCN2)cc1 [GW 4869 (hydrochloride hydrate)],scaled lipid accumulation score,[1],0.115
CCCCC[C@H](O)/C=C/[C@H]1[C@H](O)CC(=O)[C@@H]1C/C=C/CCCC(=O)Oc1ccc(NC(C)=O)cc1 [Prostaglandin E2 p-acetamidophenyl ester],scaled lipid accumulation score,[1],≤ 0
C[C@@H](O)CCC[C@H](O)/C=C/C1=C(C/C=C\CCCC(=O)O)C(=O)CC1 [19(R)-hydroxy Prostaglandin B2],scaled lipid accumulation score,[1],≤ 0
Fc1ccc([C@@H]2CCNC[C@H]2COc2ccc3c(c2)OCO3)cc1.O=C(O)/C=C\C(=O)O [Paroxetine],scaled lipid accumulation score,[2],1.02 (active)
Fc1ccc([C@@H]2CCNC[C@H]2COc2ccc3c(c2)OCO3)cc1.O=C(O)/C=C\C(=O)O [Paroxetine maleate],scaled lipid accumulation score,[2],1.14 (active)
CN1CCC(c2c(O)cc(O)c3c(=O)cc(-c4ccccc4Cl)oc23)C1CO (stereo unspecified) [Riviciclib],scaled lipid accumulation score,[3],0.019
same,scaled lipid accumulation score,[4],0.272
same,scaled lipid accumulation score,[5],≤ -0.001
same,scaled lipid accumulation score,[2],0.002
"COC(=O)/C=C/c1cc(O)ccc1O [Methyl 2,5-dihydroxycinnamate]",scaled lipid accumulation score,[2],0.182
CC#CCOC(=O)c1c(C)nc2sc3c(c2c1N)CCC(O)C3 (stereo unspecified) [listing 1 of 2 here],scaled lipid accumulation score,[2],0.882 (active)
CC#CCOC(=O)c1c(C)nc2sc3c(c2c1N)CCC(O)C3 (stereo unspecified) [listing 2 of 2 here],scaled lipid accumulation score,[2],1.72 (active)
Cc1cccc(C2CN(C)CCc3c2cc(O)c(O)c3Cl)c1 (stereo unspecified),scaled lipid accumulation score,[2],0.086
CCN(CC)CC#CCOC(=O)C(O)(c1ccccc1)C1CCCCC1.Cl (stereo unspecified) [Oxybutynin Chloride],scaled lipid accumulation score,[2],0.862 (active)
CCN(CC)CC#CCOC(=O)C(O)(c1ccccc1)C1CCCCC1 (stereo unspecified) [Oxybutynin chloride],scaled lipid accumulation score,,0.397
same,scaled lipid accumulation score,[6],0.234
same,scaled lipid accumulation score,library stock concentration: 5.1 mM,0.317
same,scaled lipid accumulation score,[2],0.48
CC[N+](C)(CC)CCOC(=O)C(O)(c1ccccc1)C1CCCCC1 (stereo unspecified),scaled lipid accumulation score,[2],≤ 0
CCCCC/C=C\C\C=C/C=C/C=C/[C@@H](SC[C@H](N)C(=O)NCC(=O)O)[C@@H](O)CCCC(=O)O [Leukotriene D4],scaled lipid accumulation score,[7],≤ -0.014
"N#Cc1cc([N+](=O)[O-])c2sc(C(N)=O)[n+]([O-])c2c1 [Polo-like Kinase Inhibitor II, BTO-1]",scaled lipid accumulation score,[6],≤ 0
CCCCC/C=C\C=C\[C@@H](O)CCCCCCCC(=O)O,scaled lipid accumulation score,[7],≤ -0.021
O=C(CN=C(c1ccccc1)c1ccccc1)OCc1ccccc1 [N-(diphenylmethylene) Glycine benzyl ester],scaled lipid accumulation score,[1],0.004
C#CCCCCCCCCCNC(=O)Oc1cccc(-c2cccc(C(N)=O)c2)c1,scaled lipid accumulation score,[1],≤ 0
CCC(=O)Nc1cccc(Oc2nc(Nc3ccc(N4CCN(C)CC4)cc3OC)ncc2Cl)c1 [listing 1 of 3 here],scaled lipid accumulation score,[2],0.997 (active)
C=CC(=O)Nc1cccc(Oc2nc(Nc3ccc(N4CCN(C)CC4)cc3)ncc2Cl)c1,scaled lipid accumulation score,[6],0.415
same,scaled lipid accumulation score,[2],0.711
COc1cc(N2CCC(N3CCN(C)CC3)CC2)ccc1Nc1ncc(Cl)c(Nc2ccccc2S(=O)(=O)C(C)C)n1,scaled lipid accumulation score,[3],≤ 0
same,scaled lipid accumulation score,[4],0.087
same,scaled lipid accumulation score,[5],0.571
same,scaled lipid accumulation score,[2],0.613
CCC(=O)Nc1cccc(Oc2nc(Nc3ccc(N4CCN(C)CC4)cc3OC)ncc2Cl)c1 [listing 2 of 3 here],scaled lipid accumulation score,[2],1.11 (active)
CCC(=O)Nc1cccc(Oc2nc(Nc3ccc(N4CCN(C)CC4)cc3OC)ncc2Cl)c1 [listing 3 of 3 here],scaled lipid accumulation score,[3],≤ -0.001
same,scaled lipid accumulation score,[4],≤ -0.001
same,scaled lipid accumulation score,[5],≤ -0.001
same,scaled lipid accumulation score,[6],0.472
C=CC(=O)Nc1cccc(Oc2nc(Nc3ccc(N4CCN(C)CC4)cc3OC)ncc2Cl)c1,scaled lipid accumulation score,[3],≤ 0
same,scaled lipid accumulation score,[4],≤ 0
same,scaled lipid accumulation score,[5],0.172
same,scaled lipid accumulation score,[6],0.507
same,scaled lipid accumulation score,[2],0.707 and 0.265
CCCCCCCCCCCC1N[C@H](C(=O)O)CS1 (stereo partly specified),scaled lipid accumulation score,[1],≤ 0
